Over roughly 9,900 sequences, “r (bound/input frequency ratio)” has its median near 0.7; the highest 2% begin near 6.5. The sample holds the highest values, similar sequences and a random draw of the others, so the mix is not that of the screen.
B1: ENSMUSG00000058297.497|Spock2|151:155 (ssRNA)
RNA: GGGAGUUCUACAGUCCGACGAUCGCUUCGAUAUCCGCAUGCUAGGUUGGAGAGAGUAAAUGUGCCUUGAGAGACCACUCAGAGGUCCCAGGAGGAACGGGGGCGGGGCUUAGCCUGGGAGUUCUGGCAGGAGGCAAAGUUGGUGAGAGUCCUGGGACAUCUUACCCCCAGUGUUCCACAGGAGUCGUGACCACCACACAUGGGUGGGCACAGGUCUGCCUUGCUCCAGCCCCCUCCCUUGGUUUCUGUUGGUACCCAUUUGGCUUUUAUCUGCUUUCUGCUUCACCACUAAGUGCGUAGGUGGCUCUUGCGGUCGCACUAGUGUGGAAUUCUCGGGUGUCAAGG
B2: ENSMUSG00000061578.971|Ksr2 (ssRNA)
RNA: GGGAGUUCUACAGUCCGACGAUCGCUUCGAUAUCCGCAUGCUAGGAAGGUAGUUUUCCCCCAGAAAGUCCCUUCUAAUAAACAUUGAUGACUUUAGAAUCCAUGACUCAGAAUUUUCCAGAGACCCAAUCCCUCGGGGUCCACUUAGUGAUGGGACCAUACAAGAGUUUAUUUCCAAUUAGAGAAUUGGGUCAACUGGGAAAGGCUUCUUUCCUGGUAACCCUGCUACUGAUACUAUGUUGAAACAGGAAUCGACUCUAACUGCUUUUUGGCCUCUUCCCUGCACGGGAGUCUCAAAAUCAAGCUCUUGCGGUCGCACUAGUGUGGAAUUCUCGGGUGUCAAGG
B3: ENSMUSG00000058297.456|Spock2 (ssRNA)
RNA: GGGAGUUCUACAGUCCGACGAUCGCUUCGAUAUCCGCAUGCUAUCACACAGGUCAGAUUAUUGUCGGUCCUGCGGGCCUCAUCCUUGAAUAAGCUGCCUGCCCAGUUCCUCCAUCCGUGUUCCUGCCUGCUCCCGUUCCCUUGUUGCGGGCAGGAGAGGUAGGGCUGUGUUGGAAAGAGUUCAACCAAAUUACGGCAGCACCACAUCUUGCCGAGCCCUGGAGCUGCCCUACUAAGAGCCUCCUUAGCCCUGGGUGCUGGGAAGGAUGGUGUACGUUGGGGAAGUUUGAGGUUGGAGAGAGUACUCUUGCGGUCGCACUAGUGUGGAAUUCUCGGGUGUCAAGG
B4: ENSMUSG00000029028.209|Lrrc47 (ssRNA)
RNA: GGGAGUUCUACAGUCCGACGAUCGCUUCGAUAUCCGCAUGCUACAGCAGCUGCACAGAGGACUUGGUGGCCCCGUGCCUUGCCAUCUGGCUGAGAAGAGAACCAGACCCUCAGCCUUCCCCCUCGACACCUUCUCGUUGGUGACCUCUGACCUUAAAGGACCAUUUCUACCUUCUGUAAAAGAACACCUGUUUGGGGUUGCGUGCGGCUUUCAUCCUAAGGCCGUGCGAGAGCCGUUAGCUGUCAGAACUAGUGAAGCUCCAGGCUCCUCGUGGCAGACCCUGGACAACGCUGGUAGCUGUUCCUCUUGCGGUCGCACUAGUGUGGAAUUCUCGGGUGUCAAGG

The binders below were run against TDP-43 (Homo sapiens, UniProt Q13148 1-414) (assay: RNA Bind-n-Seq with designed 260-mer pool; 25 mM Tris-HCl, 150 mM KCl, 3 mM MgCl2, BSA (printed 500 mg/mL), 20 units/mL SUPERase IN; pH not stated; 500 nM RNA pool, 1 h, 4 C; TDP-43 5, 50, 500 nM; high values mean tight binding). Conditions: protein: recombinant; tags: SBP (GST cleaved off with PreScission; pGEX-GST-SBP).
Sequence of TDP-43 (Q13148 whole entry): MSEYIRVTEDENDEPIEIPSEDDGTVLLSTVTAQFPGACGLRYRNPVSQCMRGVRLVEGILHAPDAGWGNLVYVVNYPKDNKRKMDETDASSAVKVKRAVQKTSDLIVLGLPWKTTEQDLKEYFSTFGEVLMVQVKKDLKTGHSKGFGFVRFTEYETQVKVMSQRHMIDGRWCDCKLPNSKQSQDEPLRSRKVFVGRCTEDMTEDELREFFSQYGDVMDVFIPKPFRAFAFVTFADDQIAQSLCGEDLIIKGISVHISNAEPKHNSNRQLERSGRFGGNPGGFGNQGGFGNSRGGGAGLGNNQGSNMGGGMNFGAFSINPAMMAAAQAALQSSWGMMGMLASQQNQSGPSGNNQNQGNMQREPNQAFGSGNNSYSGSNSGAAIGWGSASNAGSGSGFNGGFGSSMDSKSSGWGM
How it was run: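 Recombinant SBP-tagged TDP-43 at 5, 50 or 500 nM was captured on streptavidin beads, then incubated 1 h at 4 °C with 500 nM of an in vitro-transcribed 260-nt 3′ UTR oligo pool in 25 mM Tris-HCl, 150 mM KCl, 3 mM MgCl2, BSA and SUPERase IN. Bound RNA was washed, eluted with biotin, reverse transcribed, PCR-amplified and sequenced. Binding is R, each oligo's mapped-read-normalized abundance in the bound sample divided by its abundance in input. Duplicates used two independent protein batches.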
With B1 the binding signal was 2.24 R (bound/input frequency ratio).
With B2 the binding signal was 0.299 R (bound/input frequency ratio).
With B3 the binding signal was 0.782 R (bound/input frequency ratio).
With B4 the binding signal was 0.424 R (bound/input frequency ratio).

— article PMC12864922, “TDP-43 directly inhibits mRNA accumulation in neurites through modulation of mRNA stability”
